Source: PubChem BioAssay (several laboratories)
IDE act: activators of human insulin-degrading enzyme in cells | activation, % at 5.96 µM | 340,000 compounds, 0.073% hits | HEK cells, FAbeta-B cleavage, fluorescence polarization; 0% vehicle, 100% cell-free pure enzyme wells | AID 493087;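 active means activation above the mean of all tested compounds plus 3 SD, set per screening campaign, cut at about 17% in these data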
ALR H2O2 inh: human ALR oxidase inhibition via reduced H2O2; purified ALR, DTT oxidation, H2O2 HRP-luminol luminescence; 290,000 compounds, 3.8% hits; AID 485317; inhibition, % (concentration not given with the values);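 active means mean replicate inhibition above about 79%, with every replicate also reaching it, limit read from the data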
Target sequence (P55789 whole entry, looked up): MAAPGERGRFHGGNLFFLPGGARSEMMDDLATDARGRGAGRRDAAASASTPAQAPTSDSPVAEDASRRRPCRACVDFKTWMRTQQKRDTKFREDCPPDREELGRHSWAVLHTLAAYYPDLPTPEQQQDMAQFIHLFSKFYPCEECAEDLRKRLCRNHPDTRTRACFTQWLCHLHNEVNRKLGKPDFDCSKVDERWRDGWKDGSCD
PfM18AAP inh: PfM18AAP enzyme inhibition | recombinant PfM18AAP, H-Glu-NHMec fluorogenic cleavage | inhibition, % at 7.35 µM | 290,000 compounds, 1.2% hits | AID 1822;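 active means inhibition above the campaign mean inhibition over all tested compounds plus 3 SD, cut at about 28% in these data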;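 further: 0% = plate median of test compound wells and 100% = 2 mM ZnCl2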
CaV13 ICDI inh: Primary screen for inhibitors of IQ motif and Ca2+-dependent inactivation inhibitor domain binding in CACNA1D, Förster resonance energy transfer in living cells, …; inhibition, % at 12.3 µM; HEK cells, CFP/YFP FRET ICDI-IQ, plate reader, 10 min; percent FRET-ratio fall versus neutral wells; 340,000 compounds, 0.098% hits;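 active means mean replicate inhibition of at least 30% and at least 1% of replicates passing that level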;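 further: 0% = median of the neutral control wells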
IDE cell inh: inhibitors of human insulin-degrading enzyme in cells | HEK cells, FAbetaB cleavage, fluorescence polarization | inhibition, % at 5.59 µM | 320,000 compounds, 0.41% hits | AID 434962;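 active means percent inhibition above the average of all tested compounds plus 3 SD, set per screening campaign, cut at about 16% in these data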;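 further: IDE supplied by intact live HEK cells; FP after avidin binding of uncleaved biotin substrate so inhibition keeps polarization high; 0% = DMSO wells and 100% = 60 µM reference IDE inhibitor Ii1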
PolyA inhibitor: blocks polyadenylation in yeast reporter cells | S. cerevisiae SKY197-pL101 polyadenylation reporter, beta-gal luminescence; efflux-impaired pdr1/pdr3 knockout yeast; score 100 = 6 SD above DMSO | activity score, % at 12 µM | 300,000 compounds, 0.02% hits;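 active means lowest replicate activity score at least 50, where 100 means six control SD above control mean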;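 further: yeast exposed to compound for 9 h at 30 °C; higher score means more reporter readthrough which indicates perturbed polyadenylation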
Starred values were filed as active, the others as inactive; . = no result shown; + = active, no number. Only some compounds are listed: those with a hit (about 4.1% of all), similar ones and a draw of the others.

SMILES	IDE act	ALR H2O2 inh	PfM18AAP inh	CaV13 ICDI inh	IDE cell inh	PolyA inhibitor
Cc1[nH]c2ccccc2c1C(=O)C(C)OC(=O)c1ccc(NC(=O)CC#N)cc1 (stereo not drawn)	-1	100*	.	-6	11	9
CN1CCN(c2c(/C=N/O)c3ccccc3n2C)CC1	3	93*	-7	-4	-6	7
NC(=O)C1CCN(C(=O)c2ccc([N+](=O)[O-])cc2NC(=O)c2cccs2)CC1	2	.	4	-7	2	6
Cc1c(N=C2NC(=O)C(CC(=O)Nc3ccccc3)S2)c(=O)n(-c2ccccc2)n1C (stereo not drawn)	6	-3	1	-5	-2	10
CC1(C)C(/C=C/C=C/C=C/C=C2\N(CCCCS(=O)(=O)O)c3ccc4ccccc4c3C2(C)C)=[N+](CCCCS(=O)(=O)[O-])c2ccc3ccccc3c21	-9	59	.	.	21*	.
CC1CCN(CCCn2c(=S)[nH]c3c(sc4ccccc43)c2=O)CC1	-5	25	12	-2	-1	11
O=C1CCC(=O)N1CNc1ccc(Oc2ccccc2)cc1	0	98*	-1	-7	-6	9
CC1(C(=O)CSc2nc3ccccc3s2)CCC(=O)O1 (stereo not drawn)	1	99*	5	-5	3	22
CCCc1c(O)nc(SCC(=O)N2CCCCC2)[nH]c1=O	-1	88*	0	-23	-2	-7
CCOC(=O)/C=C/C(=O)OCC(=O)Nc1ccc(Cl)cn1	4	14	-19	.	1	27
CCOC(=O)c1c(S(=O)(=O)NCC(=O)NCc2cccc(C)c2)c(C)n(C)c1C	5	-5	11	-2	3	-10
COc1cccc(NC(=O)c2c([N+](=O)[O-])cnn2C)c1	-2	96*	2	-21	1	-2
CCOc1ccc(/C=N/Nc2ccccn2)cc1OC	1	86*	0	15	-3	-19
CC(=O)Oc1cc(O)c2c(=O)c(OC(C)=O)c(-c3ccc(OC(C)=O)c(OC(C)=O)c3)oc2c1	1	82*	.	.	-2	-11
COc1ccc2c(c1)c1nnc(SCC(=O)N3C(C)CCCC3C)nc1n2C (stereo not drawn)	4	.	2	-4	1	-15
CC(OC(=O)[C@@H](NC(=O)c1ccco1)C(C)C)C(=O)Nc1ncc(Cl)cc1Cl (stereo partly drawn)	3	0	.	-3	3	.
COc1ccc(/C=N/NC(=O)c2ccoc2C)cc1OC	-2	.	-2	-4	-1	3
O=C(CC(SCCO)c1ccc(F)cc1)c1ccco1 (stereo not drawn)	-1	89*	17	-6	0	1
O=C(Nc1n[nH]c(=S)s1)c1ccc2ccccc2c1	-20	98*	7	.	-2	2
CC(NC(=O)/C(=C\c1ccco1)NC(=O)c1ccccc1Br)C(=O)O (stereo not drawn)	2	-5	8	-4	5	20
CCOc1ccc(N=NC2C(=O)N(C(N)=S)N=C2C)cc1 (stereo not drawn)	8	43	3	0	0	-20
CCOC(=O)c1c(NC(=O)COC(=O)CCOc2ccc(C)cc2)sc(C(=O)N(C)C)c1C	1	-3	.	-11	7	-13
Cc1ccccc1-n1c(=S)[nH]c2nc3c(cc2c1=O)CCCC3	4	98*	0	-2	1	-14
Nc1ccc(Oc2cc(N)cc(Oc3ccccc3)c2)cc1	2	100*	0	-17	0	8
O=C(CSc1nccc2ccccc12)N1CCN(c2ccccn2)CC1	7	98*	2	-5	3	6
SMILES	IDE act	ALR H2O2 inh	PfM18AAP inh	CaV13 ICDI inh	IDE cell inh	PolyA inhibitor
Cc1ccc2c(c1)Oc1ccc(NC(=O)CCl)cc1C(=O)N2	0	93*	-10	-5	2	-4
COc1cc(/C=N/NC(=O)c2ccncc2)ccc1OC(C)=O	3	27	14	-18	0	-9
O=C1C(=O)N(C/C=C/c2ccccc2)c2ccccc21	3	6	23	-4	1	-10
COCCN1C2=C(C(=O)CC(C)(C)C2)C(c2ccc(O)c(OC)c2)C2=C1CC(C)(C)CC2=O	-1	22	8	-5	-8	-5
Cc1ccc(N2C(=O)c3ccccc3C2C(=O)c2ccc(O)cc2O)cc1 (stereo not drawn)	-6	-58	30*	2	-1	1
Cc1[nH]n(-c2ccc(F)cc2)c(=O)c1C=Nc1ccc(S(=O)(=O)N(C)C)cc1	-6	-4	4	-5	2	9
Cc1c(N=NC2=C(O)CCCC2=O)c(=O)n(-c2ccccc2)n1C	4	-19	32*	-7	4	-23
CC(=O)COC(=O)c1ccc2noc(-c3ccccc3)c2c1	-7	-3	30*	-4	7	-7
CCOC(=O)c1cc2c(=O)n3ccccc3nc2n(C(C)C)c1=NC(=O)c1ccco1	-1	.	19	+	3	11
CN(C)CCNc1ncnc2c1sc1nc(-c3ccccc3)c3c(c12)CCCC3	32*	-13	17	-2	1	-4
O=C(CNC(=O)c1ccco1)NCC(=O)OCC(=O)c1ccc(Cl)c([N+](=O)[O-])c1	-4	98*	18	-6	4	11
CC(CCc1ccccc1)NC(=O)CNC(=O)c1cccs1 (stereo not drawn)	-3	-1	-1	-6	-8	-2
Cc1c(C(=O)NCc2ccc3c(c2)cc(C)n3C)cccc1[N+](=O)[O-]	-4	-5	-4	9	0	-5
O=C(NCCc1ccccc1)C(=S)N1CCCCC1	-2	.	-5	-5	0	-1
Cc1c(Cl)c(C(=O)NNC(=S)Nc2ccc(F)cc2)nn1C	3	81*	19	-3	-1	11
CCOC(=S)SCc1cn2ccc(C)cc2n1	3	99*	5	-6	1	-4
ON=C(c1ccccc1)c1ccc2c3c(cccc13)CC2	.	.	.	-9	.	.
CCCc1nnc(SCc2ccc(C(=O)OC)o2)n1N	0	-12	-1	.	2	7
CC[C@H](C)[C@H](NC(=O)OCc1ccccc1)C(=O)Nc1ccc(NC(C)=O)cc1	6	-3	3	-12	8	12
Cc1oc(-c2ccccc2F)nc1CSCC(=O)NCc1ccc2c(c1)OCO2	4	98*	5	.	2	-5
Cc1cc(=O)[nH]c(N/N=C/c2ccccc2C(F)(F)F)n1	1	-3	-10	-4	8	-10
Cc1ccc(CNC(=O)c2cc(S(=O)(=O)N3CCCC3)cn2C)cc1	1	-27	-3	-8	2	-11
